Molecules are shown by their SMILES. Records with an inconclusive call do not appear. A call without a number means that no potency is given here. Unmarked numbers belong to inactive results. Calls of active or inactive are those of the source. Calls come from the whole dose curve; as a rule, active = well fitted curve in the direction sought with a large enough effect; inconclusive = small, poorly fitted or top-dose-only effect, or another doubt; inactive = no such curve, though single readings can be large; an effect the other way counts as inactive or inconclusive.

One test in a line: P-glycoprotein substrates identified in KB-3-1 adenocarcinoma cell line, qHTS therapeutic library screen (AID 1346986). Note: nearly all actives have a fitted effect of over 60% in size. Conditions: KB-3-1 parental cells viability, CellTiter-Glo, 72 h; series mostly up to 44.5 µM. A digest of the protocol:
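Resistance attributable to P-gp was assessed by comparing AC50 in KB-8-5-11 with parental KB-3-1 and by tariquidar reversal. Cells were exposed 72 h and viability read by CellTiter-Glo.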
On to `CC(/C=C/[C@]1(O)[C@@]2(C)CO[C@@]1(C)C[C@@H](O)C2)=C\C(=O)O[C@@H]1O[C@H](CO)[C@@H](O)[C@H](O)[C@H]1O`, for which the Potency entry was “inactive”.
As for `Cn1c(=O)c2nc(/C=C/c3cccc(Cl)c3)n(C)c2n(C)c1=O`, the Potency entry was “inactive”.
`COc1cc([C@H]2OC[C@]3(OC(C)=O)[C@@H](c4ccc(O[C@@H]5O[C@H](CO)[C@@H](O)[C@H](O)[C@H]5O)c(OC)c4)OC[C@H]23)ccc1O`: the Potency result was “inactive”.
On to `C[C@@H]1O[C@@H](O[C@H]2[C@H](OC(=O)[C@]34CCC(C)(C)C[C@H]3C3=CCC5[C@@]6(C)C[C@H](O)[C@H](O[C@@H]7O[C@H](CO)[C@@H](O[C@@H]8O[C@H](CO)[C@@H](O)[C@H](O)[C@H]8O)[C@H](O)[C@H]7O)[C@@](C)(CO)C6[C@H](O)C[C@@]5(C)[C@]3(C)C[C@H]4O)OC[C@H](O)[C@@H]2O)[C@H](O)[C@H](O)[C@H]1O[C@@H]1OC[C@@H](O)[C@H](O[C@@H]2OC[C@](O)(CO)[C@H]2O)[C@H]1O` (some centres undefined), for which the outcome is “inactive [at 9.29 µM]”.
Take `C[C@H]1CC[C@@]2(OC1)O[C@H]1CC3C4CC=C5C[C@H](O)C[C@@H](O[C@@H]6O[C@@H](C)[C@H](O)[C@@H](O)[C@H]6O[C@@H]6O[C@@H](C)[C@H](O)[C@@H](O)[C@H]6O)[C@]5(C)C4CC[C@]3(C)[C@H]1[C@@H]2C` (some centres undefined): the Potency entry is “inactive”.
For `CC(c1c[nH]c2ccccc12)C(O)C(=O)O` (centres undefined), the Potency result was “inactive”.
For `C[C@]12C=CC(=O)C=C1CC[C@@H]1[C@@H]2[C@@H](O)C[C@@]2(C)[C@H]1CC[C@]2(O)C(=O)COC(=O)CCC(=O)O`, the Potency result was “inactive”.
With `C[C@H]1[C@H](C)CC[C@]2(C(=O)O)CC[C@]3(C)C(=CC[C@@H]4[C@@]5(C)C[C@@H](O)[C@H](O)[C@@](C)(CO)[C@@H]5CC[C@]43C)[C@H]12`, the Potency result was “inactive”.
For `C=C1CCC2C(C)(COC3OC(COC(=O)CC(=O)O)C(O)C(O)C3O)CCCC2(C)C1CCC1=CCOC1=O` (centres undefined), the Potency result was “inactive”.

The next test is described as follows: P-glycoprotein substrates identified in KB-8-5-11 adenocarcinoma cell line, qHTS therapeutic library screen (AID 1346987). Note: nearly all actives have a fitted effect of over 65% in size. Note: potency is the fitted concentration of half-maximal effect. Conditions: KB-8-5-11 (P-gp overexpressing) viability, CellTiter-Glo, 72 h; series mostly up to 44.5 µM. In a few lines:
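Steps: plate 500 KB-8-5-11 cells/well in DMEM + 10% FCS (colchicine removed); pin compounds in dose-response; incubate 72 h, 37 degree C, 5% CO2; add CellTiter-Glo, 5 min; read luminescence.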
(Quantitative high-throughput screening tests each substance at several concentrations.)
Regarding `C[C@@H]1C/C=C/C=C\C=C\C=C\[C@H](O[C@@H]2O[C@H](C)[C@@H](O)[C@H](N)[C@@H]2O)C[C@@H]2O[C@](O)(C[C@@H](O)C[C@H]3O[C@@H]3/C=C/C(=O)O1)C[C@H](O)[C@H]2C(=O)O`, the Potency result is “inactive”.
Consider `NC(=O)[C@H]1CCCCc2c1[nH]c1ccc(Cl)cc21`, for which the Potency entry is “inactive”.
In the case of `CC1(C)CC2C3=CCC4C5(C)CCC(OC6OC(CO)C(O)C(OC7OC(CO)C(O)C(OC8OC(CO)C(O)C(OC9OC(COC%10OC(CO)C(O)C(O)C%10O)C(O)C(O)C9O)C8O)C7O)C6O)C(C)(C)C5CCC4(C)C3(C)CCC2(C(=O)O)CC1O` (centres undefined), the activity change, negative = cytotoxicity is -1.4% [at 9.29 µM].
With `CC(C)(OC1OC(CO)C(O)C(O)C1O)C1CCC(O)(CO)C2CC(O)C(C)(O)C2C1` (centres undefined), the Potency result is “inactive”.
`COC(=O)C1=C[C@@H](O)[C@@H](O)[C@H](O[C@@H]2O[C@H](COC(=O)/C=C/c3ccccc3)[C@@H](O)[C@H](O)[C@H]2O)C1`: the Potency entry is “inactive”.
On to `CC1C/C=C/C=C\CCCCC(O)C/C=C/C(=O)O1` (centres undefined), for which the Potency result was “inactive”.
Regarding `CC(=O)N1c2ccccc2C2(O)CC3C(=O)NC(CC(C)C)C(=O)N3C12` (centres undefined), the Potency result is “inactive”.
In the case of `C=C[C@](C)(CC/C=C(\C)C(=O)O)O[C@@H]1OC[C@H](O)[C@H](O)[C@H]1O`, the Potency entry is “inactive”.
On to `C=C[C@H]1[C@H](O[C@@H]2O[C@H](CO)[C@@H](O)[C@H](O)[C@H]2O)OC=C(C(=O)OC)[C@H]1C[C@@H]1N[C@H](C(=O)O)Cc2c1[nH]c1ccccc21`, for which the Potency entry was “inactive”.
For `CC(/C=C/[C@]1(O)[C@@]2(C)CO[C@@]1(C)C[C@@H](O)C2)=C\C(=O)O[C@@H]1O[C@H](CO)[C@@H](O)[C@H](O)[C@H]1O`, the Potency entry is “inactive”.
As to `Cn1c(=O)c2nc(/C=C/c3cccc(Cl)c3)n(C)c2n(C)c1=O`, the Potency result is “inactive”.
With `CCNC(=O)[C@@H]1CCCN1C(=O)[C@H](CCCN=C(N)N)NC(=O)[C@H](CC(C)C)NC(=O)[C@@H](C)NC(=O)[C@H](Cc1ccc(O)cc1)NC(=O)[C@H](CO)NC(=O)[C@H](Cc1c[nH]c2ccccc12)NC(=O)[C@H](Cc1cnc[nH]1)NC(=O)[C@@H]1CCC(=O)N1`, the Potency entry was “inactive”.
Turning to `CCC/C=C/C(=O)O[C@H]1CC(C)(C)CC2[C@]13[C@H](O)O[C@@]21CCC2[C@@]4(C)CC[C@H](O[C@@H]5O[C@H](C(=O)O)[C@@H](O)[C@H](O[C@@H]6O[C@H](CO)[C@H](O)[C@H](O)[C@H]6O[C@@H]6O[C@@H](C)[C@H](O)[C@@H](O)[C@H]6O[C@@H]6OC[C@](O)(CO)[C@H]6O)[C@H]5O[C@@H]5O[C@H](CO)[C@H](O)[C@H](O)[C@H]5O)C(C)(C)C4CC[C@@]2(C)[C@]1(C)C[C@H]3OC(C)=O` (some centres undefined), the activity change, negative = cytotoxicity was 0.402% [at 9.29 µM].
For `N#Cc1ccnc(N2C(=O)CC[C@H]2C(=O)N(c2cncc(F)c2)[C@H](C(=O)NC2CC(F)(F)C2)c2ccccc2Cl)c1`, the Potency result is “inactive”.
The same measure, in the same setting: to `COc1c(C)c(C(=O)c2ccc(N)c(C(=O)O)c2)n2ccccc12` belongs “inactive”; to `C=C1C(OC(C)=O)C(=O)C2C(C)(C)C(OC(C)=O)CCC2(C)C1CC(OC(C)=O)/C(C)=C/COC(C)=O` (centres undefined), “inactive”; to `CC1=C(C)C(=O)OC(C(C)C2C(O)CC3C4C5OC5C5(O)CC(OC6OC(CO)C(O)C(O)C6O)CC(O)C5(C)C4CCC32C)C1` (centres undefined), “inactive”.
For `COc1cc([C@H]2OC[C@]3(OC(C)=O)[C@@H](c4ccc(O[C@@H]5O[C@H](CO)[C@@H](O)[C@H](O)[C@H]5O)c(OC)c4)OC[C@H]23)ccc1O`, the Potency result is “inactive”.
Take `C[C@@H]1O[C@@H](O[C@H]2[C@H](OC(=O)[C@]34CCC(C)(C)C[C@H]3C3=CCC5[C@@]6(C)C[C@H](O)[C@H](O[C@@H]7O[C@H](CO)[C@@H](O[C@@H]8O[C@H](CO)[C@@H](O)[C@H](O)[C@H]8O)[C@H](O)[C@H]7O)[C@@](C)(CO)C6[C@H](O)C[C@@]5(C)[C@]3(C)C[C@H]4O)OC[C@H](O)[C@@H]2O)[C@H](O)[C@H](O)[C@H]1O[C@@H]1OC[C@@H](O)[C@H](O[C@@H]2OC[C@](O)(CO)[C@H]2O)[C@H]1O` (some centres undefined): the outcome was “inactive [at 9.29 µM]”.
Take `CON(C)C(=O)N1N=C(c2cc(F)ccc2F)S[C@@]1(CCCN)c1ccccc1`: the Potency is 164 nM (active).
Regarding `CCOC(=O)c1c(C)nn(-c2cccc([N+](=O)[O-])c2)c1C`, the Potency entry is “inactive”.
As to `Cc1ccc(C(=O)Nc2ccc(Oc3cc4cnn(C)c4cc3-c3cn[nH]c3)c(F)c2)c(=O)n1-c1ccc(F)cc1`, the Potency was 4610 nM (active).
Regarding `C[C@H]1CC[C@@]2(OC1)O[C@H]1CC3C4CC=C5C[C@H](O)C[C@@H](O[C@@H]6O[C@@H](C)[C@H](O)[C@@H](O)[C@H]6O[C@@H]6O[C@@H](C)[C@H](O)[C@@H](O)[C@H]6O)[C@]5(C)C4CC[C@]3(C)[C@H]1[C@@H]2C` (some centres undefined), the Potency entry is “inactive”.
On the same count and under the same terms, with `CC(=C/C(=O)O)/C=C/[C@]1(O)[C@@]2(C)CO[C@]1(C)C[C@H](O[C@@H]1O[C@H](CO)[C@@H](O)[C@H](O)[C@H]1O)C2` the entry was “inactive”; with `COc1cc(/C=C/C(=O)O[C@H]2[C@H](O)[C@@H](CO)O[C@@]2(CO)O[C@H]2O[C@H](COC(=O)c3ccc(O)cc3)[C@@H](O)[C@H](O)[C@H]2O)cc(OC)c1OC`, “inactive”.
Regarding `CC(c1c[nH]c2ccccc12)C(O)C(=O)O` (centres undefined), the Potency entry was “inactive”.
Turning to `COc1cc(/C=C/C(=O)O[C@H]2[C@H](OC(=O)/C=C/c3cc(OC)c(O)c(OC)c3)O[C@H](CO[C@@H]3O[C@H](CO)[C@@H](O)[C@H](O)[C@H]3O)[C@@H](O)[C@@H]2O)ccc1O`, the Potency result is “inactive”.
Still for that read-out and setting: with `Cc1coc2c1CC1OC1(C)CCC1OC1(C)C2` (centres undefined) the entry was “inactive”; with `C=C1CC[C@H]2[C@@](C)(CCC(O)[C@@]2(C)CO)[C@@H]1C/C=C(/C(=O)O)C(O)CO` (some centres undefined), “inactive”.
Take `C[C@]12C=CC(=O)C=C1CC[C@@H]1[C@@H]2[C@@H](O)C[C@@]2(C)[C@H]1CC[C@]2(O)C(=O)COC(=O)CCC(=O)O`: the Potency entry was “inactive”.
For `COc1cc(/C=C/C(=O)OC2[C@H](O)CC(O)(C(=O)O)C[C@H]2O)ccc1O` (some centres undefined), the Potency entry is “inactive”.
`C[C@H]1[C@H](C)CC[C@]2(C(=O)O)CC[C@]3(C)C(=CC[C@@H]4[C@@]5(C)C[C@@H](O)[C@H](O)[C@@](C)(CO)[C@@H]5CC[C@]43C)[C@H]12`: the Potency result is “inactive”.
Turning to `CC(=O)O[C@@H]1C[C@@]23C[C@@]24CC[C@H](OC2OC[C@@H](O)[C@H](O)[C@H]2O)C(C)(C)[C@@H]4CC[C@H]3[C@]2(C)CC3OC4(C[C@@H](C)C3[C@@]12C)OCC1(C)OC14` (some centres undefined), the Potency result was “inactive”.
Consider `O=C(O[C@H]1[C@@H]2C=CO[C@@H](O[C@@H]3O[C@H](CO)[C@@H](O)[C@H](O)[C@H]3O)[C@@H]2[C@@]2(CO)O[C@@H]12)c1ccc(O)cc1`, for which the Potency result is “inactive”.
Regarding `C=C1CCC2C(C)(C)C(O)CCC2(C)C1CCC(C)CCOC(=O)CCC(=O)O` (centres undefined), the Potency entry is “inactive”.
On to `C=C1CCC2C(C)(COC3OC(COC(=O)CC(=O)O)C(O)C(O)C3O)CCCC2(C)C1CCC1=CCOC1=O` (centres undefined), for which the Potency result was “inactive”.
Take `CC1(C)C(O)CCC2(C)C1C(O)C=C1COC(=O)C12O` (centres undefined): the Potency entry is “inactive”.
As for `COC1C=C([C@@H]2CC=C3[C@@]4(C)C(CC[C@]32C)[C@@]2(C)C=CC(=O)C(C)(C)C2C[C@H]4OC(C)=O)C(=O)O1` (some centres undefined), the Potency result is “inactive”.
Same read-out and setting: to `C/C=C/C=C/C(CC(=O)O)Nc1ccc(C=O)cc1` (centres undefined) belongs “inactive”; to `CCn1nnnc1NCc1ccc(C(C)C)cc1`, “inactive”.

The values above are taken from PubChem BioAssay (NCATS).
